{
  "source": "paper PMC4336329",
  "about": "(PLoS ONE, 2015)",
  "note": "The whole screen tested about 310,000 compounds, of which about 2,200 (0.71%) showed an effect of 50% or more. The effect is printed as a negative number. The entries come from a sample that favours strong results as a whole.",
  "data": [
    {"molecular_target": "human ether-à-go-go-related gene (hERG) potassium channel (human, UniProt Q12809)", "sequence (Q12809 whole entry, looked up)": "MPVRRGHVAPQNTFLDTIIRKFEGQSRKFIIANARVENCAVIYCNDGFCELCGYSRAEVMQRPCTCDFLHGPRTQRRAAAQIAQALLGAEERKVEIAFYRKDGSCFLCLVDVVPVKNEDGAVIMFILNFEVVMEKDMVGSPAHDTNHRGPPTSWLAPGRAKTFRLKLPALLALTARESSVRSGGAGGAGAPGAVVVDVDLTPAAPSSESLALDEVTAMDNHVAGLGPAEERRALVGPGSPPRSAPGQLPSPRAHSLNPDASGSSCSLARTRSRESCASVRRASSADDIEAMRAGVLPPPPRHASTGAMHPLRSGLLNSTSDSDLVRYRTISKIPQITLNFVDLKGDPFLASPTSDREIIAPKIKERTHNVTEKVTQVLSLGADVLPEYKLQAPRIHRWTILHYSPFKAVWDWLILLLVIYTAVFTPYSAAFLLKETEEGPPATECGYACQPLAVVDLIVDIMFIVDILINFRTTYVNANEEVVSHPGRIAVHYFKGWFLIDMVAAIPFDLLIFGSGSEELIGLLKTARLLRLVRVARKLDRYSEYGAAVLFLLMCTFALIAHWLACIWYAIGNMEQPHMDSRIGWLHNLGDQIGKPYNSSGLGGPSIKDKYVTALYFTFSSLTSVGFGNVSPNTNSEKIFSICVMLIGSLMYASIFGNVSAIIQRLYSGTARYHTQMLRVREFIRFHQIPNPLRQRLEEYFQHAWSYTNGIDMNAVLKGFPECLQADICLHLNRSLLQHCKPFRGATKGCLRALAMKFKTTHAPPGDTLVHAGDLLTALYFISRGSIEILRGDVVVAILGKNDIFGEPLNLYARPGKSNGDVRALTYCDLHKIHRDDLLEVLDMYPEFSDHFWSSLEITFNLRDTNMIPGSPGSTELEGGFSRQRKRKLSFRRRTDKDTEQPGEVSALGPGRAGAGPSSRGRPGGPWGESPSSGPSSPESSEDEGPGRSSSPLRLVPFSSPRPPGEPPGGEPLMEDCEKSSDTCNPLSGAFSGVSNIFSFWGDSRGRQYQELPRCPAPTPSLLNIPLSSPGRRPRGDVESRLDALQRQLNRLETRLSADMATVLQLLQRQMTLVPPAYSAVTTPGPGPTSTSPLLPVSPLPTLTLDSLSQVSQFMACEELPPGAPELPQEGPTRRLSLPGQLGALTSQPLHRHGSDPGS", "assay": "primary screen, population patch clamp on CHO cells stably expressing hERG; higher = less effect of the substance", "units": {"hERG current change (%, negative = inhibition) at 1uM": "%"}, "values": [
      {"smiles": "CCC(=O)N1CCN(CCN=CC2=C(O)CC(c3ccc(OC)cc3)CC2=O)CC1", "note": "(centres unmarked)", "hERG current change (%, negative = inhibition) at 1uM": 8.12},
      {"smiles": "CN(Cc1ccccc1)C(=O)c1ccc(NC2=NC3CS(=O)(=O)CC3S2)cc1", "note": "(centres unmarked)", "hERG current change (%, negative = inhibition) at 1uM": -3.47},
      {"smiles": "CCCCCn1c(=O)c(C(=O)NCc2ccncc2)c(O)c2ccccc21", "hERG current change (%, negative = inhibition) at 1uM": 2.72},
      {"smiles": "Cc1ccc(OCCN2CCNCC2)c([N+](=O)[O-])c1.O=C(O)C(=O)O", "hERG current change (%, negative = inhibition) at 1uM": 17.4},
      {"smiles": "Cc1ccc(-c2nc(CS(=O)(=O)CC(=O)NCCN3CCCC3)c(C)o2)cc1", "hERG current change (%, negative = inhibition) at 1uM": 7.76},
      {"smiles": "O=C(NCc1ccccc1)c1ccc(NC(=O)c2ccco2)cc1", "hERG current change (%, negative = inhibition) at 1uM": 5.4},
      {"smiles": "CC1(C)CC(c2nc(-c3ccc([N+](=O)[O-])cc3)cs2)CCO1", "note": "(centres unmarked)", "hERG current change (%, negative = inhibition) at 1uM": 9.08},
      {"smiles": "CCNC(=O)NC(=O)COC(=O)CNC(=O)COc1ccccc1", "hERG current change (%, negative = inhibition) at 1uM": 14.5},
      {"smiles": "Cc1cccc(NC(=S)NCCN(C2CCCCC2)C2CCCC2)c1", "hERG current change (%, negative = inhibition) at 1uM": -1.59},
      {"smiles": "CCOC(=O)[C@H]1[C@H]2COc3ccc(OC)cc3[C@@H]2N2C(=O)c3cc(OC)c(OC)cc3NC(=O)[C@@]12C", "hERG current change (%, negative = inhibition) at 1uM": 5.4},
      {"smiles": "Fc1ccc(CSc2ccc3nnc(-c4ccccn4)n3n2)cc1", "hERG current change (%, negative = inhibition) at 1uM": -92.9},
      {"smiles": "COc1ccc(N2CCC(CNC(=S)Nc3cccc(OC)c3)C2)cc1", "note": "(centres unmarked)", "hERG current change (%, negative = inhibition) at 1uM": 8.46},
      {"smiles": "Fc1cccc(CSc2ccc3nnc(-c4ccccn4)n3n2)c1", "hERG current change (%, negative = inhibition) at 1uM": -50.2},
      {"smiles": "COC(=O)CNC(=O)CN1c2cccc3cccc(c23)S1(=O)=O", "hERG current change (%, negative = inhibition) at 1uM": -12.4},
      {"smiles": "CCCc1c(C(=O)N/N=C/c2cccnc2)nnn1-c1nonc1N", "hERG current change (%, negative = inhibition) at 1uM": 16.6},
      {"smiles": "COc1ccccc1OCC(=O)NCCS(=O)(=O)N1CCN(c2ccc(F)cc2)CC1", "hERG current change (%, negative = inhibition) at 1uM": -3.49},
      {"smiles": "O=[N+]([O-])c1ccc(N2CCN(S(=O)(=O)c3ccccc3)CC2)c2cccnc12", "hERG current change (%, negative = inhibition) at 1uM": -75.6},
      {"smiles": "O=C1NC(Cc2ccccc2)c2nc3ccc(Cl)cc3c(=O)n2-c2ccc(Cl)cc21", "note": "(centres unmarked)", "hERG current change (%, negative = inhibition) at 1uM": 10.4},
      {"smiles": "CCNS(=O)(=O)c1ccc(CCC(=O)N2CCN(c3ccccc3)CC2)cc1", "hERG current change (%, negative = inhibition) at 1uM": 3.97},
      {"smiles": "COc1ccc(CN2CCNC(=O)C2CC(=O)N(C)CCC2CCOCC2)cc1OC", "note": "(centres unmarked)", "hERG current change (%, negative = inhibition) at 1uM": 13.7},
      {"smiles": "CCOC(=O)C1(CCOC)CCN(Cc2ccc(C(=O)OC)cc2)CC1", "hERG current change (%, negative = inhibition) at 1uM": 0.201},
      {"smiles": "CCN(CC)CCSc1nnc2c3ccccc3n(CCc3ccccc3)c2n1", "hERG current change (%, negative = inhibition) at 1uM": -18.1},
      {"smiles": "CCCc1[nH]n(-c2ccc([N+](=O)[O-])cc2)c(=O)c1C=NCCc1ccc(OC)c(OC)c1", "hERG current change (%, negative = inhibition) at 1uM": 4.23},
      {"smiles": "COc1ccc(N2CCN(C(=O)C3CCCN(S(=O)(=O)c4ccc(F)cc4)C3)CC2)cc1", "note": "(centres unmarked)", "hERG current change (%, negative = inhibition) at 1uM": -7.16},
      {"smiles": "CNNC(=S)NCCC1=CCCCC1", "hERG current change (%, negative = inhibition) at 1uM": 10.2},
      {"smiles": "COc1cc(OC)cc(C(=O)N2CCN(C(=O)COc3ccc4ccccc4c3)CC2)c1", "hERG current change (%, negative = inhibition) at 1uM": -4.51},
      {"smiles": "CCC(=O)N1CCN(CCN=CC2=C(O)CC(c3cccs3)CC2=O)CC1", "note": "(centres unmarked)", "hERG current change (%, negative = inhibition) at 1uM": 9.17},
      {"smiles": "CCN(CC)CCCn1c(SCC(=O)Nc2cccc(F)c2)nnc1-c1ccoc1C", "hERG current change (%, negative = inhibition) at 1uM": -63},
      {"smiles": "COc1ccc(N/C=C/C(=O)c2ccccc2)cc1", "hERG current change (%, negative = inhibition) at 1uM": 11},
      {"smiles": "O=C(CN(C(=O)c1csnn1)c1ccccc1C(F)(F)F)NC1CCCCC1", "hERG current change (%, negative = inhibition) at 1uM": 14.5},
      {"smiles": "O=C(COC(=O)c1ncc(Cl)c(Cl)c1Cl)NC1CCS(=O)(=O)C1", "note": "(centres unmarked)", "hERG current change (%, negative = inhibition) at 1uM": -1.03},
      {"smiles": "Cc1ccc(OCCN(C)C(=O)c2cc(COc3ccc(F)cc3F)on2)cc1", "hERG current change (%, negative = inhibition) at 1uM": -0.323},
      {"smiles": "N/C(Cc1ccc([N+](=O)[O-])cc1)=N\\OC(=O)c1ccc([N+](=O)[O-])cc1", "hERG current change (%, negative = inhibition) at 1uM": -56.7},
      {"smiles": "O=C(c1ccc2c(c1)OCCO2)C1CCN(C(=O)c2ccc(F)c(F)c2)CC1", "hERG current change (%, negative = inhibition) at 1uM": 2.71},
      {"smiles": "C/C(=N\\NC(=O)C(O)(c1ccccc1)c1ccccc1)c1ccc(NC(=O)CCCC(=O)O)cc1", "hERG current change (%, negative = inhibition) at 1uM": 11.3},
      {"smiles": "COc1cc(OC)cc(C(=O)NCC(=O)OC2CCCCC2=O)c1", "note": "(centres unmarked)", "hERG current change (%, negative = inhibition) at 1uM": -1.67},
      {"smiles": "COc1ccc(OCC(=O)NCC(c2ccc(OC)cc2)N2CCCCC2)cc1", "note": "(centres unmarked)", "hERG current change (%, negative = inhibition) at 1uM": -1.58},
      {"smiles": "O=C(/C=C/c1ccoc1)c1ccccc1O", "hERG current change (%, negative = inhibition) at 1uM": 3.71},
      {"smiles": "O=C(NN1C(=O)c2ccccc2NC1c1ccco1)c1ccccc1", "note": "(centres unmarked)", "hERG current change (%, negative = inhibition) at 1uM": 4.38},
      {"smiles": "COc1ccccc1OCC(=O)Nc1ccccc1C(=O)N1CCCC1", "hERG current change (%, negative = inhibition) at 1uM": 5.81},
      {"smiles": "Cc1cccc(NC(=O)c2cc3c(=O)n4ccccc4nc3s2)c1", "hERG current change (%, negative = inhibition) at 1uM": 11.5},
      {"smiles": "CCOC(=O)C1(CCOc2ccccc2)CCN(Cc2cccc(OC)c2O)CC1", "hERG current change (%, negative = inhibition) at 1uM": -54.1},
      {"smiles": "COc1ccc(CCC(=O)N2CCN(c3ccc([N+](=O)[O-])cc3)CC2)cc1OC", "hERG current change (%, negative = inhibition) at 1uM": -76.1},
      {"smiles": "CCOC(=O)C1=C(COC(=O)/C=C/c2cccc(Br)c2)NC(=O)NC1C", "note": "(centres unmarked)", "hERG current change (%, negative = inhibition) at 1uM": -7.77}
    ]}
  ]
}
